# Laboratory results published in PubChem BioAssay (Tox21).
# “And” between values parts separate entries of the source, which are not always exact repeats. Equal entries are not always repeated. Inconclusive results are not listed. A call without a number means that no potency is given here. The source holds several records for some structures; these can differ, active in one and inactive in another. The source made the active and inactive calls. Unless noted, calls follow the shape of the dose curve; as a rule, active = well fitted curve in the direction sought with a large enough effect in the repeat runs; inconclusive = weak or mixed curves; inactive = no such curve, though single readings can be large; an effect the other way counts as inactive or inconclusive.
# Key:
# [1] = molecular target: Acetylcholinesterase (Homo sapiens) (UniProt P22303); assay: Acetylcholinesterase (AChE) small molecule antagonists: enzyme-based qHTS assay (AID 1347397; calls by dose curve; also: nearly all actives have a fitted effect of over 55% in size; also: potency is read from the fitted curve at half-maximal effect); conditions: Potency: AChE enzyme activity inhibition
# Acetylcholinesterase (Homo sapiens), sequence (P22303 whole entry, looked up): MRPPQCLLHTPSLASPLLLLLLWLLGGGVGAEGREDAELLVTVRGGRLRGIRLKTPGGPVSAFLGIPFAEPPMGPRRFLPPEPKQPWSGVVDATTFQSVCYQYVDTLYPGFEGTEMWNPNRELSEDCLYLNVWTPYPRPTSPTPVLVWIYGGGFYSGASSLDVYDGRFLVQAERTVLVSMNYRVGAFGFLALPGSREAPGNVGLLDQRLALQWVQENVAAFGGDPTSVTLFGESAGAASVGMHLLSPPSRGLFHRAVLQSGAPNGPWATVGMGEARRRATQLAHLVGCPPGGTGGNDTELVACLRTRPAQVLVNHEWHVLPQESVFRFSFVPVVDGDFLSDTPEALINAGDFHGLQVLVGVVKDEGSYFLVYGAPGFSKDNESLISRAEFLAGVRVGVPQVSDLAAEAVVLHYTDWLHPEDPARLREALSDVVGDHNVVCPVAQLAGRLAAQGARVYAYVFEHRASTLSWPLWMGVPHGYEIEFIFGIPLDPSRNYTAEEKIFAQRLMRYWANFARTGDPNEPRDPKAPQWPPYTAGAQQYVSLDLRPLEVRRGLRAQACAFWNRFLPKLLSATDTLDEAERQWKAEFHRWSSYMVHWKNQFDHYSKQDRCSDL
# Method in brief: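 Colorimetric DTNB read-out of thiocholine released from acetylthiocholine by recombinant human AChE (50 mU/mL as dispensed). Compounds were preincubated 30 min at RT before substrate/DTNB addition, with a 10 min RT reaction.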
# [2] = molecular target: Acetylcholinesterase (Homo sapiens) (UniProt P22303); assay: Acetylcholinesterase (AChE) small molecule antagonists: fluorescence cell-based qHTS assay (AID 1347398; calls by dose curve; also: nearly all actives have a fitted effect of over 50% in size; also: potency is read from the fitted curve at half-maximal effect); conditions: Potency: AChE activity
# Method in brief: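 SH-SY5Y, 2,000 cells/well, attached overnight; cmpd 30 min 37 C; acetylthiocholine/Thiolite Green cocktail 40 min RT; fluorescence Ex/Em 490/520 nm.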
# [3] = molecular target: Cytochrome P450 2D6 (Homo sapiens) (UniProt P10635); assay: Cytochrome P450 Family 2 Subfamily D Member 6 (CYP2D6) small molecule antagonists: luciferase reporter qHTS assay (AID 1671196); also: nearly all actives have a fitted effect of over 50% in size; also: potency is read from the fitted curve at half-maximal effect; as to activity change, negative = inhibition: series mostly up to about 120 µM
# Cytochrome P450 2D6 (Homo sapiens), sequence (P10635 whole entry, looked up): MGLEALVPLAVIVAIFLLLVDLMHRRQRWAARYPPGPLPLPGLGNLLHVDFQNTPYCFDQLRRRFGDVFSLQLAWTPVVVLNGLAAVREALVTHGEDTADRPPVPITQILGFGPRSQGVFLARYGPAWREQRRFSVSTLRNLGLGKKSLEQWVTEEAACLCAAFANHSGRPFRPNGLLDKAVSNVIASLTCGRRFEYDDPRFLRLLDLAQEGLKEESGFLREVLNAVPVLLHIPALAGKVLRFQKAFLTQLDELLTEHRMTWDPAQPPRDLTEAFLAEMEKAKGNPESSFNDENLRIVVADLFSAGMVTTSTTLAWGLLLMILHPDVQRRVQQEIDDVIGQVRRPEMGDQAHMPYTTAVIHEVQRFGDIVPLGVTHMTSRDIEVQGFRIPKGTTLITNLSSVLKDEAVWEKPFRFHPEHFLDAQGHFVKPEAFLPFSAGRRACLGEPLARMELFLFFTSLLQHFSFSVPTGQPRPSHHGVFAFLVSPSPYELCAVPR
# Method in brief: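 CYP2D6 activity was followed as luminescence from its luciferin product after a 1 h NADPH-driven reaction at room temperature. Enzyme-substrate mix and compound were pre-incubated for 10 min, and the signal was read 20 min after adding detection reagent.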
# [4] = molecular target: Cytochrome P450 2C19 (Homo sapiens) (UniProt P33261); assay: Cytochrome P450 Family 2 Subfamily C Member 19 (CYP2C19) small molecule antagonists: luciferase reporter qHTS assay (AID 1671197); also: nearly all actives have a fitted effect of over 65% in size; also: potency is read from the fitted curve at half-maximal effect; as to activity change, negative = inhibition: series mostly up to about 120 µM
# Cytochrome P450 2C19 (Homo sapiens), sequence (P33261 whole entry, looked up): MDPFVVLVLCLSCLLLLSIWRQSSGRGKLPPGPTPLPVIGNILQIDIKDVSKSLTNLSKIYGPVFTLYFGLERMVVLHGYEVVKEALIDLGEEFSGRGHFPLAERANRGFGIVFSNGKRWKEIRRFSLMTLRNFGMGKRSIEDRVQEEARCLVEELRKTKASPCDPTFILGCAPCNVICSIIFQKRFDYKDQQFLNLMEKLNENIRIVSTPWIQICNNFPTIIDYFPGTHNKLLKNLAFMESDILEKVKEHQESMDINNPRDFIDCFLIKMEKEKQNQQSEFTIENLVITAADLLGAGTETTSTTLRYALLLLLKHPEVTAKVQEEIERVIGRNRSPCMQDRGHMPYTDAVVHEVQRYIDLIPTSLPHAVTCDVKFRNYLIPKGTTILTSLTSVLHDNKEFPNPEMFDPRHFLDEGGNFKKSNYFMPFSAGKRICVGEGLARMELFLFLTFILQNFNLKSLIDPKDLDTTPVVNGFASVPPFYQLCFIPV
# Method in brief: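 Light output is proportional to CYP2C19 activity: proluciferin substrate is converted to luciferin, then detected by a luciferin detection reagent that also stops the 1 h, 37C NADPH-driven reaction. Ketoconazole serves as positive control.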
# [5] = molecular target: Cytochrome P450 2C9 (Homo sapiens) (UniProt P11712); assay: Cytochrome P450 Family 2 Subfamily C Member 9 (CYP2C9) small molecule antagonists: luciferase reporter qHTS assay (AID 1671198); also: nearly all actives have a fitted effect of over 50% in size; also: potency is read from the fitted curve at half-maximal effect; as to activity change, negative = inhibition: series mostly up to about 120 µM
# Cytochrome P450 2C9 (Homo sapiens), sequence (P11712 whole entry, looked up): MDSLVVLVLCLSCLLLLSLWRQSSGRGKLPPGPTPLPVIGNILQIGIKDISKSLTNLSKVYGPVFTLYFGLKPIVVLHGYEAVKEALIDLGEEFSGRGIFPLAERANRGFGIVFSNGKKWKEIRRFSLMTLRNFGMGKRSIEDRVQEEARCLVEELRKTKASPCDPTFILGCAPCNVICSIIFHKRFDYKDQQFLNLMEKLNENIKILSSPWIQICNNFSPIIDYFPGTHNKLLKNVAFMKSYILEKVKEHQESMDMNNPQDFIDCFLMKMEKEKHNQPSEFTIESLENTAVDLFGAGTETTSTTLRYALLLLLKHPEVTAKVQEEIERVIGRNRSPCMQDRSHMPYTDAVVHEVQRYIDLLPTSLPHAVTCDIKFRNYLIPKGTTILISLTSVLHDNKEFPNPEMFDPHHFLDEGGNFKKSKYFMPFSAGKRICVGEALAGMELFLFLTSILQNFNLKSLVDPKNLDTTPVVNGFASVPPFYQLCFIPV
# Method in brief: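 P450-Glo proluciferin substrate with CYP2C9 enzyme; 10 min RT preincubation, then NADPH regeneration 1 h at 37C; luciferin detection reagent 20 min RT, luminescence in relative luminescence units.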
# [6] = molecular target: Cytochrome P450 1A2 (Homo sapiens) (UniProt P05177); assay: Cytochrome P450 Family 1 Subfamily A Member 2 (CYP1A2) small molecule antagonists: luciferase reporter qHTS assay (AID 1671199); also: nearly all actives have a fitted effect of over 50% in size; also: potency is read from the fitted curve at half-maximal effect; as to activity change, negative = inhibition: series mostly up to about 120 µM
# Cytochrome P450 1A2 (Homo sapiens), sequence (P05177 whole entry, looked up): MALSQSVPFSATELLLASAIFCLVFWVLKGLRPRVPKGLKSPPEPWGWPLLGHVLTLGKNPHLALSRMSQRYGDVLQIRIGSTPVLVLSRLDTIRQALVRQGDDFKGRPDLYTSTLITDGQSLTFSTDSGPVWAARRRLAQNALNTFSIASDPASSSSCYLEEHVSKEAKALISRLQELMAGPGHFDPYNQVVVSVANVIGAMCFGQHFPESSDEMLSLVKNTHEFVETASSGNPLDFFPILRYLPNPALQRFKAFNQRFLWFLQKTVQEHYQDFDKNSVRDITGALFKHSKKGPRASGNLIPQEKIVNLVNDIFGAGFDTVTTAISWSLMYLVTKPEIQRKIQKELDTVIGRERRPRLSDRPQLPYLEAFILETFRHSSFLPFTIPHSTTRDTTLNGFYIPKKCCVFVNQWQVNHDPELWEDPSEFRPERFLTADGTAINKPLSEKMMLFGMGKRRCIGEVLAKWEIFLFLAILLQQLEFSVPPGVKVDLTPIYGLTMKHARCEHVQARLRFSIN
# Method in brief: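 Luminescence from luciferin formed by CYP1A2 from a proluciferin substrate, read 20 min after detection reagent. Compound was pre-incubated 10 min with enzyme-substrate, and reaction started with NADPH regeneration solution for 1 h at room temperature; furafylline control.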
# [7] = molecular target: Voltage-gated inwardly rectifying potassium channel KCNH2 (Homo sapiens) (UniProt Q12809); assay: Human Ether-a-go-go-Related Gene (hERG) channel small molecule antagonists: fluorescence cell-based qHTS assay (AID 1671200); also: nearly all actives have a fitted effect of over 50% in size; also: potency is read from the fitted curve at half-maximal effect;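 as to activity change, negative = inhibition: hERG-expressing U2OS cells given a thallium stimulus after FluxOR II dye loading; series mostly up to about 77 µM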
# Voltage-gated inwardly rectifying potassium channel KCNH2 (Homo sapiens), sequence (Q12809 whole entry, looked up): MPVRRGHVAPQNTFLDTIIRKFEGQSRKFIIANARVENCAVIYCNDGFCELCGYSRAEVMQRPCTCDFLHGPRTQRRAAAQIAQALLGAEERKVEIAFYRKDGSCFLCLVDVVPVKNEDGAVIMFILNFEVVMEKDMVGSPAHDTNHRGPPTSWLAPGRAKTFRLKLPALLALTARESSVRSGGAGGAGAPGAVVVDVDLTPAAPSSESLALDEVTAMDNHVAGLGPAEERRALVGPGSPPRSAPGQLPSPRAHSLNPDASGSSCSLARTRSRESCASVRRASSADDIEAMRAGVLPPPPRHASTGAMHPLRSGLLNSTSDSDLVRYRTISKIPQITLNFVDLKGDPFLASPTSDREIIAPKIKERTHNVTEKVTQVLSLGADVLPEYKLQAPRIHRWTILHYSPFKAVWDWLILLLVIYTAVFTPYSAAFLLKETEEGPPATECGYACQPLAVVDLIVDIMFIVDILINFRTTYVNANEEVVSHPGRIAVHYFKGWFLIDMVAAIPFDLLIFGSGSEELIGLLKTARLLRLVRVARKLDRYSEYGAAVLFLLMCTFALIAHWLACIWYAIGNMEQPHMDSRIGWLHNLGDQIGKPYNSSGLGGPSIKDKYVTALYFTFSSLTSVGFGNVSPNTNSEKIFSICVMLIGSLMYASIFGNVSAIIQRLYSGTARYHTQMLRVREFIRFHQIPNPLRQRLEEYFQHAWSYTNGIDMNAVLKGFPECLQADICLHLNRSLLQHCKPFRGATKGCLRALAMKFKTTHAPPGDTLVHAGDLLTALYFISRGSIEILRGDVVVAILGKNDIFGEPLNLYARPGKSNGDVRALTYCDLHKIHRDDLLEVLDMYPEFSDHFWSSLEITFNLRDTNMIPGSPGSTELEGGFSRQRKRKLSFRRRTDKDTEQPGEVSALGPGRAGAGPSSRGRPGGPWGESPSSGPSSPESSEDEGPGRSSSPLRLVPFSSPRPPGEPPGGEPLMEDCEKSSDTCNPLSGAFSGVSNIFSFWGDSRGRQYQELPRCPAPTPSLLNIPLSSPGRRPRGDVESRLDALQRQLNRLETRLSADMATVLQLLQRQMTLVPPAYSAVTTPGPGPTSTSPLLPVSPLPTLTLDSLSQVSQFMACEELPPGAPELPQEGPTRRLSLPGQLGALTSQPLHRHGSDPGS
# Method in brief: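 Read-out: thallium influx as a surrogate for potassium, tracked as fluorescence (480 nm ex/540 nm em) every second for 2 min after Stimulus Buffer addition in dye-loaded hERG-U2OS cells.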
# [8] = molecular target: Cytochrome P450 3A4 (Homo sapiens) (UniProt P08684); assay: Cytochrome P450 Family 3 Subfamily A Member 4 (CYP3A4) small molecule antagonists: luciferase reporter qHTS assay (AID 1671201); also: nearly all actives have a fitted effect of over 50% in size; also: potency is read from the fitted curve at half-maximal effect; as to activity change, negative = inhibition: series mostly up to about 120 µM
# Cytochrome P450 3A4 (Homo sapiens), sequence (P08684 whole entry, looked up): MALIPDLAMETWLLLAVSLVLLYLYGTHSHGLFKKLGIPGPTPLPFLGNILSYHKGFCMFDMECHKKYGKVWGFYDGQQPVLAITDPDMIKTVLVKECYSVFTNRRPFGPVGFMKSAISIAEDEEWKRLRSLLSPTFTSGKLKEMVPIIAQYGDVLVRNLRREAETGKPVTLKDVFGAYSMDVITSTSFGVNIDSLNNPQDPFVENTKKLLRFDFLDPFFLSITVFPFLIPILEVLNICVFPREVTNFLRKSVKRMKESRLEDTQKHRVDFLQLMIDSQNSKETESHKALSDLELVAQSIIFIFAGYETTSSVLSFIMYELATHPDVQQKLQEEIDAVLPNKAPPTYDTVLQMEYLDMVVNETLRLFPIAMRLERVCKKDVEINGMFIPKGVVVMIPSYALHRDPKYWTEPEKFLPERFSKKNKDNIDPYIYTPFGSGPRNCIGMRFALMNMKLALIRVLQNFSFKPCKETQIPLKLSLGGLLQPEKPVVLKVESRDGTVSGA
# Method in brief: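 Luminescent readout (RLU) proportional to CYP3A4 activity, from luciferin generated off a proluciferin substrate. Enzyme–substrate mix plus compound 10 min at room temp, NADPH regeneration 1 h, detection reagent 20 min.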
# [9] = molecular target: Acetylcholinesterase (Homo sapiens) (UniProt P22303); assay: Acetylcholinesterase (AChE) small molecule antagonists: enzyme-based qHTS assay with human liver microsomes (AID 1347399; calls by dose curve; also: nearly all actives have a fitted effect of over 60% in size); conditions: Potency: qHTS inhibition
# Method in brief: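 Recombinant human AChE (50 mU/mL in the enzyme mix) and human liver microsomes (0.25 mg/mL final) were preincubated with compound and NADPH (0.25 mg/mL final) for 30 min at 37 C. Acetylthiocholine/DTNB was then added; thiocholine was read colorimetrically after 10 min at room temperature.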
compound,measurement,setting,value
CN(C)C(=S)SSC(=S)N(C)C,Potency,[1],inactive
same,Potency,[2],35.1 µM (active) and 39.9 µM (active) and 21.9 µM (active)
same,Potency,[3],89.4 µM (active) and inactive
same,Potency,[4],7 µM (active) and 6.33 µM (active) and 3.09 µM (active)
same,Potency,[5],9.89 µM (active) and 6.33 µM (active) and 2.19 µM (active)
same,Potency,[6],3.94 µM (active) and 4.48 µM (active) and 2.75 µM (active)
same,Potency,[7],43 µM (active) and 49 µM (active)
same,Potency,[8],39.4 µM (active)
CC(Cc1ccc(O)cc1)NCC(O)c1cc(O)cc(O)c1 (stereo not drawn),Potency,[3],9.77 µM (active)
same,Potency,[4],inactive
same,Potency,[5],inactive
same,Potency,[7],inactive
same,Potency,[8],inactive
CC1(C)[C@H](/C=C2\CCSC2=O)[C@@H]1C(=O)OCc1coc(Cc2ccccc2)c1,Potency,[2],inactive
same,Potency,[9],inactive
same,Potency,[3],39.9 µM (active)
same,Potency,[4],2.24 µM (active)
same,Potency,[5],1.26 µM (active)
same,Potency,[6],22.4 µM (active)
same,Potency,[7],inactive
same,Potency,[8],3.99 µM (active)
CC(=O)[O-].CC(=O)[O-].CC(=O)[O-].[Cr+3],Potency,[7],inactive
CCOP(=S)(OCC)Oc1cc(C)nc(N(CC)CC)n1,Potency,[1],inactive
same,Potency,[9],inactive
same,Potency,[3],50.2 µM (active)
same,Potency,[4],0.399 µM (active)
same,Potency,[5],11.2 µM (active)
same,Potency,[7],inactive
same,Potency,[8],0.633 µM (active)
CCCCn1cc[n+](C)c1 (tested in a mixture with another compound),Potency,[7],inactive
O.O.O.O.O.O.O=S(=O)([O-])[O-].[Ni+2],Potency,[7],inactive
CCCCn1cc[n+](C)c1.[Cl][Fe-]([Cl])([Cl])[Cl],Potency,[7],inactive
CCn1cc[n+](C)c1 (tested in a mixture with another compound),Potency,[3],inactive
same,Potency,[4],inactive
same,Potency,[5],inactive
same,Potency,[7],inactive
same,Potency,[8],inactive
O=C(N[C@@H]1N=C(c2ccccc2F)c2cccc3c2N(CC3)C1=O)c1cc2ccccc2[nH]1,Potency,[1],inactive
same,Potency,[9],inactive
same,Potency,[3],inactive
same,Potency,[5],4.9 µM (active)
same,Potency,[6],inactive
same,Potency,[7],12 µM (active)
same,Potency,[8],inactive
CN1CCc2cc(Cl)c(O)cc2[C@H]2c3ccccc3CC[C@@H]21,Potency,[2],21.9 µM (active)
same,Potency,[9],inactive
same,Potency,[3],0.0078 µM (active)
same,Potency,[4],inactive
same,Potency,[5],inactive
same,Potency,[6],inactive
same,Potency,[7],9.52 µM (active)
same,Potency,[8],inactive
CC(C)=CCN1CC[C@@]2(C)c3cc(O)ccc3C[C@@H]1[C@@H]2C,Potency,[2],44.1 µM (active)
same,Potency,[9],inactive
same,Potency,[4],78.5 µM (active)
same,Potency,[5],inactive
same,Potency,[6],inactive
same,Potency,[8],inactive
[Cl-].[Cl-].[Cl-].[Yb+3],Potency,[7],inactive
COP(=O)(OC)O/C(=C\Cl)c1cc(Cl)c(Cl)cc1Cl,Potency,[9],inactive
same,Potency,[3],79.6 µM (active)
same,Potency,[4],5.03 µM (active)
same,Potency,[5],44.8 µM (active)
same,Potency,[6],1.42 µM (active)
same,Potency,[7],inactive
same,Potency,[8],inactive
Cc1cccc(Cc2cnc[nH]2)c1C,Potency,[1],inactive
same,Potency,[3],2.45 µM (active)
same,Potency,[4],2.19 µM (active)
same,Potency,[5],0.347 µM (active)
same,Potency,[6],0.911 µM (active)
same,Potency,[7],inactive
CN,Potency,[7],inactive
Cc1ccc([N+](=O)[O-])[c]2c1[O][Hg]2,Potency,[2],inactive
same,Potency,[9],inactive
same,Potency,[3],0.871 µM (active)
same,Potency,[4],2.19 µM (active)
same,Potency,[5],0.871 µM (active)
same,Potency,[6],3.23 µM (active)
same,Potency,[7],6.01 µM (active)
same,Potency,[8],7.76 µM (active)
N#CSCc1ccccc1,Potency,[1],inactive
same,Potency,[9],inactive
same,Potency,[3],45 µM (active)
same,Potency,[4],71.3 µM (active)
same,Potency,[6],80 µM (active)
same,Potency,[7],inactive
[C-]1=CC=CC1.[Cl][Zr+2][Cl].c1cc[cH-]c1,Potency,[7],inactive
CCCC[N+]1(C)CCCC1 (tested in a mixture with another compound),Potency,[4],inactive
same,Potency,[5],inactive
same,Potency,[7],inactive
same,Potency,[8],inactive
COc1ccc(Cc2nccc3cc(OC)c(OC)cc23)cc1OC,Potency,[6],inactive
same,Potency,[7],inactive
O.O.O.O.O.O.O.O=S(=O)([O-])[O-].[Co+2],Potency,[7],inactive
[Cl-].[Cl-].[Sn+2],Potency,[7],inactive
C1=CCC=C1,Potency,[7],inactive
CC(=O)O.CC(=O)O.CC(=O)O.CC(=O)O.CC(=O)O.CC(=O)O.CC(=O)O.O.O.[Cr].[Cr].[Cr],Potency,[7],inactive
CC(=O)[O-].CC(=O)[O-].[Co+2],Potency,[7],inactive
CC(C)(C)c1ccc(OP(=O)(Oc2ccccc2)Oc2ccccc2)cc1,Potency,[1],22.6 µM (active)
same,Potency,[9],inactive
same,Potency,[3],inactive
same,Potency,[4],5.06 µM (active)
same,Potency,[5],5.06 µM (active)
same,Potency,[6],16 µM (active)
same,Potency,[7],15.6 µM (active)
same,Potency,[8],inactive
CCOP(=O)(OCC)Oc1nc(Cl)c(Cl)cc1Cl,Potency,[3],5.61 µM (active)
same,Potency,[4],3.15 µM (active)
same,Potency,[5],35.4 µM (active)
same,Potency,[6],1.58 µM (active)
same,Potency,[7],inactive
same,Potency,[8],inactive
COc1ccc2[nH]cc(CCN(C(C)C)C(C)C)c2c1,Potency,[3],4.09 µM (active)
same,Potency,[4],inactive
same,Potency,[5],inactive
same,Potency,[7],28.2 µM (active)
same,Potency,[8],inactive
O=[N+]([O-])c1cccc2cccc([N+](=O)[O-])c12,Potency,[1],inactive
same,Potency,[9],inactive
same,Potency,[3],inactive
same,Potency,[5],inactive
same,Potency,[7],inactive
Oc1ccc2[nH]cc(CCCCN3CC=C(c4ccccc4)CC3)c2c1,Potency,[7],2.68 µM (active)
O=[N+]([O-])[O-].[Tl+],Potency,[7],inactive
CC(=O)[O-].CC(=O)[O-].O.O.[Zn+2],Potency,[7],inactive
Clc1ccc(C(Cl)(Cl)Cl)cc1Cl,Potency,[1],inactive
same,Potency,[9],inactive
same,Potency,[3],inactive
same,Potency,[5],inactive
same,Potency,[7],inactive
CN1CCc2cc3c(cc2C1O)OCO3 (stereo not drawn),Potency,[3],2.01 µM (active)
same,Potency,[5],inactive
same,Potency,[6],40.2 µM (active)
same,Potency,[7],inactive
same,Potency,[8],inactive
COP(=O)(OC)Oc1ccc([N+](=O)[O-])cc1,Potency,[3],25.2 µM (active)
same,Potency,[4],20 µM (active)
same,Potency,[5],inactive
same,Potency,[7],inactive
same,Potency,[8],inactive
CC(=O)[O-].CC(=O)[O-].CC(=O)[O-].[Sb+3],"activity change, negative = inhibition",[7],0.0833% [at 2.72 µM] (inactive)
CNC(=O)/C=C(\C)OP(=O)(OC)OC,Potency,[2],31.7 µM (active)
same,Potency,[9],inactive
same,Potency,[3],inactive
same,Potency,[4],inactive
same,Potency,[5],inactive
same,Potency,[6],28.3 µM (active)
same,Potency,[7],inactive
same,Potency,[8],inactive
CNC(=O)O/N=C(\C)C(C)S(C)(=O)=O (stereo not drawn),Potency,[2],447 µM (active)
same,Potency,[9],inactive
same,Potency,[4],inactive
same,Potency,[5],inactive
same,Potency,[6],inactive
same,Potency,[7],inactive
same,Potency,[8],inactive
CC(=O)[O-].CC(=O)[O-].O.O.O.[Pb+2],Potency,[7],inactive
